# Measurements taken from PubChem BioAssay.
# Calls of active or inactive are those of the source. The rule behind the calls is not given here.
# Test system: Aerobactin synthetase IucA (Klebsiella pneumoniae hvKP1)
# Experiment: Biochemical IucA enzyme inhibition primary screen of the Spectrum library (AID 1346200);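 note: 100% = wells without compound and 0% = wells lacking enzyme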
# Settings: malachite green pyrophosphate, A620, at 8 µM, stronger effect = lower value
row,SMILES,activity remaining
1,CC1(C)O[C@@H]2CC3C4C[C@H](F)C5=CC(=O)C=C[C@]5(C)[C@@]4(F)[C@@H](O)C[C@]3(C)[C@]2(C(=O)CO)O1 (some centres undefined),99.1% (inactive)
2,CC(C)(O)[C@@H]1Cc2cc3ccc(=O)oc3cc2O1,113% (inactive)
3,CN1CCCC(n2nc(Cc3ccc(Cl)cc3)c3ccccc3c2=O)CC1 (centres undefined),106% (inactive)
4,Cn1cc[nH]c1=S,99.8% (inactive)
5,CO[C@]12C[C@@H](COC(=O)c3cncc(Br)c3)CN(C)[C@@H]1Cc1cn(C)c3cccc2c13,108% (inactive)
6,CC1(C)OCC(C2OC(=O)C(O)=C2O)O1 (centres undefined),87.7% (inactive)
7,O=C(/C=C/c1ccc(O)c(O)c1)OC(Cc1ccc(O)c(O)c1)C(=O)O (centres undefined),116% (inactive)
8,O=C1NS(=O)(=O)c2ccccc21,102% (inactive)
9,CCN1CCCC(OC(=O)C(c2ccccc2)c2ccccc2)C1 (centres undefined),110% (inactive)
10,C#CCCCCCCCCCCCC(O)CC(O)CO (centres undefined),98.4% (inactive)
11,C=CCSCC1Nc2cc(Cl)c(S(N)(=O)=O)cc2S(=O)(=O)N1 (centres undefined),91.6% (inactive)
12,CC(CC(O)C1OC1(C)C)[C@@H]1CCC2(C)C3=CCC4C(C)(C)C(=O)CCC4(C)C3CC[C@@]12C (some centres undefined),102% (inactive)
13,CCCCC(=O)O[C@H]1CCC2C3CCc4cc(O)ccc4C3CC[C@@]21C (some centres undefined),97.5% (inactive)
14,C#C[C@]1(O)CCC2C3CCC4=Cc5oncc5C[C@]4(C)C3CC[C@@]21C (some centres undefined),120% (inactive)
15,CCC(=O)OCC(=O)C1(OC(=O)CC)C(C)CC2C3CCC4=CC(=O)C=CC4(C)C3(Cl)C(O)CC21C (centres undefined),119% (inactive)
16,CC1(C)S[C@@H]2[C@H](NC(=O)[C@H](N)c3ccccc3)C(=O)N2[C@H]1C(=O)O,101% (inactive)
17,CC(=O)NCc1c(I)c(NC(C)=O)c(I)c(C(=O)O)c1I,98.7% (inactive)
18,C[C@]12CCC3c4ccc(O)cc4CCC3C1CC[C@@H]2OC(=O)CCC1CCCC1 (some centres undefined),124% (inactive)
19,C=CCc1ccc(OC(=O)c2ccccc2)c(OC)c1,95.9% (inactive)
20,CCC[C@@H]1C[C@@H](C(=O)N[C@@H](C2O[C@H](SC)[C@H](O)[C@@H](O)[C@H]2O)[C@H](C)Cl)N(C)C1 (some centres undefined),77.4% (inactive)
21,CC(=O)O[C@@H]1CC2C(C)(C)C(=O)CC[C@]2(C)C2CC[C@@]3(C)[C@H](c4ccoc4)OC(=O)C4OC43[C@@]21C (some centres undefined),110% (inactive)
22,Cc1c(NC(C)C)c(=O)n(-c2ccccc2)n1C,105% (inactive)
23,C[C@@H]1CC[C@@]2(OC1)O[C@H]1CC3C4CC[C@H]5C[C@@H](O)CC[C@]5(C)C4CC[C@]3(C)[C@H]1[C@@H]2C (some centres undefined),101% (inactive)
24,C[C@]12C=CC(=O)C=C1CCC1C2[C@@H](O)C[C@@]2(C)C1CC[C@]2(O)C(=O)CO (some centres undefined),119% (inactive)
